# Assay results from PubChem BioAssay (Tox21).
# Values joined by “and” are separate entries in the source; they are usually repeats but may differ in a detail not shown here. Equal values may be shown once. Results filed as inconclusive are left out. Where a call stands in place of a potency, no number is given. More than one record can exist for a structure, and the calls need not agree. Active and inactive are the calls of the source. Calls come from the whole dose curve; as a rule, active = well fitted curve in the direction sought with a large enough effect in the repeat runs; inconclusive = weak or mixed curves; inactive = no such curve, though single readings can be large; an effect the other way counts as inactive or inconclusive.
# Assay: A CellTox Green Cytotoxicity Assay to monitor cytotoxicity in HEK293 cells - 0 hour (AID 1224869); note: nearly all actives have a fitted effect of over 50% in size
# Conditions: CellTox Green fluorescence; series mostly up to 76.8 µM; cytotoxicity: at the top concentration
# Summary of the method: (§1)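 Homogeneous no-lysis format: HEK293 cell suspension mixed with CellTox Green reagent, seeded, incubated 5 h at 37 C/5% CO2, then dosed by pintool with compound in DMSO.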
row,Compound,Potency
1,COC(=O)CCCCC(=O)OC,inactive
2,O=C(NCC1CCCCN1)c1cc(OCC(F)(F)F)ccc1OCC(F)(F)F (stereo not given),inactive
3,CCCCCNCCCCC,inactive
4,OB(O)O,inactive
5,C=C(C)CC(C)(C)C,inactive
6,O=[N+]([O-])c1cc(C(F)(F)F)ccc1Cl,inactive
7,CCCCCCC(=O)O,inactive
8,CC(=O)OC/C=C(\C)CCC=C(C)C,inactive
9,OC[C@H]1O[C@@H](Oc2ccc(O)cc2)[C@H](O)[C@@H](O)[C@@H]1O,inactive
10,CC1(C)C(=O)N(Cl)C(=O)N1Cl,inactive
11,CC(=O)c1nccs1,inactive
12,COc1ccc2cc3[n+](cc2c1OC)CCc1cc2c(cc1-3)OCO2,inactive
13,CC(O)CNCC(C)O (stereo not given),inactive
14,Cc1ccccc1Cl,inactive
15,CO[Si](CCCNCCN)(OC)OC,inactive
16,Oc1ccc(Cc2ccccc2O)cc1,inactive
17,CCCN(CCC)C(=O)SCC,inactive
18,CS(=O)(=O)c1ccc(Cl)cc1,inactive
19,CC[N+](CC)(CC(=O)Nc1c(C)cccc1C)Cc1ccccc1,inactive

row,Compound,Potency
1,COc1ccc([C@@H]2CC(=O)c3c(O)cc(O[C@@H]4O[C@H](CO[C@@H]5O[C@@H](C)[C@H](O)[C@@H](O)[C@H]5O)[C@@H](O)[C@H](O)[C@H]4O)cc3O2)cc1OC,inactive
2,C1CCCNCC1,inactive
3,NC(=O)NC(N)=O,inactive
4,O=[N+]([O-])c1ccccc1C(F)(F)F,inactive
5,CC(=O)OC(C)(C)C1CC=C(C)CC1 (stereo not given),inactive
6,CCCCCCCC(=O)O,inactive
7,CC(COCC(C)OC(=O)c1ccccc1)OC(=O)c1ccccc1 (stereo not given),inactive
8,Cc1ccncc1,inactive
9,COc1c(Cl)ccc(Cl)c1C(=O)O,inactive
10,CN=C(NC#N)NCCSCc1nc[nH]c1C,inactive
11,OCC(O)CS (stereo not given),inactive
12,CCOC(=O)CC(=O)OCC,inactive
13,COC(=O)/C=C\C(=O)OC,inactive
14,CC1=CC(=O)CC(C)(C)C1,inactive
15,CC(=O)CC(=O)N(C)C,inactive
16,O=c1n(CCCN2CCN(c3cccc(Cl)c3)CC2)nc2ccccn12,inactive
17,N#CCC(=O)O,inactive
18,NC(=O)c1ncn([C@@H]2O[C@H](CO)[C@@H](O)[C@H]2O)n1,inactive
19,c1cnc2c(c1)ccc1cccnc12,inactive

# Assay: qHTS RealTime-Glo MT Cell Viability Assay in HepG2 cells - 40 hour (AID 1224870); note: nearly all actives have a fitted effect of over 50% in size
# Conditions: RealTime-Glo luminescence; series mostly up to 76.8 µM; activity change, negative = cytotoxic: at the top concentration
# Summary of the method: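 Real-time viability: cells seeded at 600 per well together with NanoLuc and cell-permeant prosubstrate, compounds added after 5 h incubation. Luminescence tracked at 0, 8, 16, 24, 32 and 40 h of exposure.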
row,Compound,Potency
1,O=C(NCC1CCCCN1)c1cc(OCC(F)(F)F)ccc1OCC(F)(F)F (stereo not given),inactive
2,OB(O)O,inactive
3,O=[N+]([O-])c1cc(C(F)(F)F)ccc1Cl,inactive
4,OC[C@H]1O[C@@H](Oc2ccc(O)cc2)[C@H](O)[C@@H](O)[C@@H]1O,inactive
5,COc1ccc2cc3[n+](cc2c1OC)CCc1cc2c(cc1-3)OCO2,inactive
6,CC(O)CNCC(C)O (stereo not given),inactive
7,CO[Si](CCCNCCN)(OC)OC,inactive
8,COc1ccc([C@@H]2CC(=O)c3c(O)cc(O[C@@H]4O[C@H](CO[C@@H]5O[C@@H](C)[C@H](O)[C@@H](O)[C@H]5O)[C@@H](O)[C@H](O)[C@H]4O)cc3O2)cc1OC,inactive
9,C1CCCNCC1,inactive
10,NC(=O)NC(N)=O,inactive
11,O=[N+]([O-])c1ccccc1C(F)(F)F,inactive
12,CC(=O)OC(C)(C)C1CC=C(C)CC1 (stereo not given),inactive
13,CCCCCCCC(=O)O,inactive
14,Cc1ccncc1,inactive
15,COc1c(Cl)ccc(Cl)c1C(=O)O,inactive
16,CN=C(NC#N)NCCSCc1nc[nH]c1C,inactive
17,OCC(O)CS (stereo not given),inactive
18,COC(=O)/C=C\C(=O)OC,inactive
19,CC1=CC(=O)CC(C)(C)C1,inactive
20,CC(=O)CC(=O)N(C)C,inactive
21,N#CCC(=O)O,inactive
22,NC(=O)c1ncn([C@@H]2O[C@H](CO)[C@@H](O)[C@H]2O)n1,inactive
23,c1cnc2c(c1)ccc1cccnc12,inactive

# Assay: A CellTox Green Cytotoxicity Assay to monitor cytotoxicity in HEK293 cells - 40 hour (AID 1224871); note: nearly all actives have a fitted effect of over 45% in size; note: potency is the fitted concentration of half-maximal effect
# Conditions: CellTox Green fluorescence; series mostly up to 76.8 µM; cytotoxicity increase: at the top concentration
# Summary of the method: as §1
Compound,Potency,cytotoxicity increase
O=C(NCC1CCCCN1)c1cc(OCC(F)(F)F)ccc1OCC(F)(F)F (stereo not given),inactive,
CCCCCNCCCCC,inactive,
OB(O)O,inactive,
O=[N+]([O-])c1cc(C(F)(F)F)ccc1Cl,,-1.11% (inactive)
CCCCCCC(=O)O,inactive,
CC(=O)OC/C=C(\C)CCC=C(C)C,inactive,
CC1(C)C(=O)N(Cl)C(=O)N1Cl,inactive,
CC(=O)c1nccs1,inactive,
COc1ccc2cc3[n+](cc2c1OC)CCc1cc2c(cc1-3)OCO2,22 µM (active) and 19 µM (active),
Cc1ccccc1Cl,inactive,
Oc1ccc(Cc2ccccc2O)cc1,inactive,
CCCN(CCC)C(=O)SCC,inactive,
CC[N+](CC)(CC(=O)Nc1c(C)cccc1C)Cc1ccccc1,inactive,
COc1ccc([C@@H]2CC(=O)c3c(O)cc(O[C@@H]4O[C@H](CO[C@@H]5O[C@@H](C)[C@H](O)[C@@H](O)[C@H]5O)[C@@H](O)[C@H](O)[C@H]4O)cc3O2)cc1OC,inactive,
C1CCCNCC1,inactive,
NC(=O)NC(N)=O,inactive,
O=[N+]([O-])c1ccccc1C(F)(F)F,inactive,
CC(=O)OC(C)(C)C1CC=C(C)CC1 (stereo not given),inactive,
CCCCCCCC(=O)O,,-3.65% (inactive)
CC(COCC(C)OC(=O)c1ccccc1)OC(=O)c1ccccc1 (stereo not given),inactive,
Cc1ccncc1,inactive,
CN=C(NC#N)NCCSCc1nc[nH]c1C,inactive,
OCC(O)CS (stereo not given),inactive,
CCOC(=O)CC(=O)OCC,inactive,
CC(=O)CC(=O)N(C)C,inactive,
O=c1n(CCCN2CCN(c3cccc(Cl)c3)CC2)nc2ccccn12,inactive,
N#CCC(=O)O,inactive,
NC(=O)c1ncn([C@@H]2O[C@H](CO)[C@@H](O)[C@H]2O)n1,inactive,
c1cnc2c(c1)ccc1cccnc12,49.4 µM (active) and 43.6 µM (active) and inactive,
